Measured values taken from PubChem BioAssay (NCATS).
Inconclusive results are not listed. Values without a mark were called inactive. Calls of active or inactive are those of the source. The call rests on the fitted dose curve; in most records, active means well fitted inhibition curve with a large enough effect; inconclusive means small, poorly fitted or top-dose-only effect; inactive means flat fitted curve, though single readings scatter.

tested on: NIH3T3; assay: Cytotoxic Profiling of Annotated Libraries Using Quantitative High-Throughput Screening (AID 1296008); details: Five cell lines viability, CellTiter-Glo ATP luminescence, 48-72 h; max response: stronger effect = lower value; further: nearly all actives have a fitted effect of over 60% in size
Summary of the method: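 Cells exposed to compounds for 48 or 72 hr at 37 degrees Celsius. Viability read as ATP-coupled luminescence with CellTiter-Glo after 10 min at room temperature.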
On the % scale 0 is the no-effect control and ±100 the full control effect; potency means the concentration at half of the fitted maximal effect.

Compound | max response [%] | Potency
C/C=C(/C)C1C=CC2CC(C)CC(C)C2C1/C(O)=C1\C(=O)NC(CC(C)(O)C(=O)O)C1=O (centres undefined) | 1.49 | –
CS[C@]1(CO)C(=O)N2[C@H]3C(=CC=C[C@@H]3O)C[C@@]2(SC)C(=O)N1C | -3.97 | –
COc1ccc2c3c4n(c2c1)[C@@H](C=C(C)C)OOC(C)(C)C[C@@H]4N1C(=O)[C@@H]2CCCN2C(=O)[C@]1(O)[C@H]3OCC=C(C)C | 0.42 | –
CC1=CC2/C=C(\C)CCCC(O)/C=C/C(=O)OC23C(=O)NC(CC(C)C)C3C1C (centres undefined) | 1.49 | –
C=CC(C)(C)c1[nH]c2c(CC=C(C)C)cc(CC=C(C)C)cc2c1C[C@@H]1NC(=O)[C@H](C)NC1=O | 2.77 | –
COc1cc(O)c2c(c1)/C=C/C[C@@H](O)[C@@H](O)C(=O)CCC[C@H](C)OC2=O | -5.04 | –
CC(=O)O[C@H]1CC[C@H]2[C@@H]3CC[C@H]4CC(=O)C=C(C)[C@]4(C)[C@H]3CC[C@]12C | -1.67 | –
COc1cc(N2CCN(C)CC2)ccc1N | -6.74 | –
COCC(C(=O)OC1CC2CCC(C1)N2C)c1ccccc1 (centres undefined) | 3.79 | –
N#CC(O[C@@H]1O[C@H](CO)[C@@H](O)[C@H](O)[C@H]1O)c1ccccc1 (some centres undefined) | 1.1 | –
CC[C@H]1C2CC3[C@@H]4N(C)c5ccccc5[C@]45C[C@@H]([C@H]2[C@H]5O)N3[C@H]1O | 4.15 | –
NC(=O)c1ncn2c1CN=C(c1ccccc1Br)c1cc(F)ccc1-2 | 1.84 | –
Cc1c(N2C(=O)[C@@H]3[C@H](O)CCN3C2=O)ccc(C#N)c1Cl | -8.96 | –
CC(=O)O[C@@H]1[C@H]2CC[C@H]3[C@@](C)(O)[C@@H]4C[C@H](O)C(C)(C)[C@@]4(O)[C@H](O)C[C@@]13C[C@@]2(C)O | 4.65 | –
CC(=O)N1N=C(c2ccc(N)cc2)c2cc3c(cc2C[C@H]1C)OCO3 | -2.08 | –
COC(=O)[C@]12CCCC(C)(C)C1CCc1cc(C(C)C)c(O)c(O)c12 (some centres undefined) | 2.35 | –
COc1ccc(CN(C(=O)[C@@H](N)Cc2c(C)cc(C(N)=O)cc2C)[C@@H](C)c2ncc(-c3ccccc3)[nH]2)cc1C(=O)O | -6.08 | –
C=CC/C=C\C/C=C\CCCCCCCc1cc(O)cc(O)c1 | -20.8 | –
CN1C2CCC1CC(OC(=O)N1Cc3ccccc3NC1=O)C2 (centres undefined) | -1.26 | –
COC(=O)CC1CC2(C(=O)c3c(O)cccc3C2(O)C(=O)OC)C(C)O1 (centres undefined) | 4.05 | –

Compound | max response [%] | Potency
c1cncc(OC[C@@H]2CCN2)c1 | -2.03 | –
Cc1c(Cl)c(OCC(=O)N2CCN(C)CC2)nc2sc(C(=O)NC3CC3)c(N)c12 | 0.637 | –
CN1CCc2cc3c(cc2C1C1OC(=O)c2c1ccc1c2OCO1)OCO3 (centres undefined) | 0.735 | –
C#CCO[C@H]1CN2CCC1CC2 | 2.27 | –
CC1CCCC(O)CC(=O)Cc2cc(O)cc(O)c2C(=O)O1 (centres undefined) | 2.95 | –
COc1ccsc1CNCC[C@@]1(c2ccccn2)CCOC2(CCCC2)C1 | -1.76 | –
C1=C(c2cnc[nH]2)c2ccsc2CC1 | -2.31 | –
CC1=CC2(O)/C=C/C(C)(O)C(O)C(O)/C=C/C(=O)OC23C(=O)NC(CC(C)C)C3C1C (centres undefined) | 0.398 | –
C/C=C1/CN2CC[C@]34C(=Nc5ccc(OC)cc53)C2C[C@@H]1C4(CO)C(=O)OC (some centres undefined) | 4.25 | –
Cc1cccc(NC(=O)N[C@H]2CN(C)c3ccccc3C(c3ccccc3)=N2)c1 | -5.29 | –
Oc1ccc2c3c1O[C@H]1c4[nH]c5c(N=C=S)cccc5c4C[C@@]4(O)[C@@H](C2)N(CC2CC2)CC[C@]314 | -11 | –
CO[C@@H]1[C@H](O)[C@@H](O[C@@H]2C[C@H]3CC[C@@H]4C(CC[C@]5(C)[C@@H](C6=CC(=O)OC6)CC[C@]45O)[C@@]3(C)[C@H](O)C2)O[C@H](C)[C@@H]1O (some centres undefined) | 3.09 | –
C[C@@H]1CCC/C=C/[C@H]2C[C@@H](O)C[C@@H]2[C@@H](O)/C=C/C(=O)O1 | – | 4.11 µM (active)
C[C@]12CCC(=O)C=C1CC[C@@H]1[C@@H]2[C@@H](O)C[C@]2(C)C(=O)CC[C@@H]12 | 2.17 | –
CCC(C)(O)C1(C(=O)O)COC(=O)C1 (centres undefined) | -1.83 | –
COC(=O)C1=COC(C)C2CN3CCC4(C(=O)Nc5ccccc54)C3CC12 (centres undefined) | -11.4 | –
CC1(C)C(=O)N(c2ccc(C#N)c(C(F)(F)F)c2)C(=O)N1CCCCO | -6.14 | –
O=C1N[C@@H](Cc2ccccc2)CN2CCCC[C@@H]12 | 1.01 | –
CN1C(=O)CN=C(c2ccccc2Cl)c2cc(Cl)ccc21 | 4.35 | –
